Source: PubChem BioAssay (Broad Institute)
DENV2 CPE = DENV2-induced cell death inhibition | DENV2-infected cells, cytopathic effect rescue, plate reader | CPE inhibition, % at 9.99 µM | 1.7% of 350,000 active | AID 651640; in the data active means CPE inhibition above about 20%, passing the limit was not always enough; inconclusive means no clear call, values can overlap the other calls; tested in BHK-21 cells
SIRT5 inh = inhibitors of human sirtuin-5 desuccinylase. Q9NXA8. Purified SirT5, succinyl-peptide AMC, trypsin-coupled fluorescence. inhibition, % at 15 µM. 1.1% of 330,000 active; in the data active means inhibition above about 15%; inconclusive means no clear call, values can overlap the other calls
PDI inh = blocks human protein disulfide isomerase activity | AID 588391 | PDI insulin aggregation turbidity, A650, 90 min | 0.052% of 350,000 active | P07237 | inhibition, % at 10 µM;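 active means mean inhibition across replicates of 30% or more, whatever share of single replicates reach that level; inconclusive means mean inhibition below 30% while every single replicate reaches 30%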
Rtt109 Vps75 = inhibitors of Candida albicans Rtt109/Vps75 histone acetyltransferase; Q5AAJ8; inhibition, % at 34.9 µM; 0.16% of 330,000 active; AID 540336; purified Rtt109/Vps75, ThioGlo CoA-SH fluorescence, 4 h;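 active means inhibition of at least 50% in every replicate; inconclusive means best replicate reaches 50% inhibition but some replicates fall short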
ERp5 block = ERp5 (human) disulfide isomerase inhibition; Q15084; ERp5 insulin aggregation, absorbance 650 nm, 90 min; inhibition, % at 9.99 µM; 0.05% of 350,000 active;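 active means mean replicate inhibition above about 25%, with every replicate also reaching it, limit read from the data, passing the limit was not always enough; inconclusive means only one of those two criteria met; inactive means neither criterion met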
Target sequence (Q15084 whole entry, looked up): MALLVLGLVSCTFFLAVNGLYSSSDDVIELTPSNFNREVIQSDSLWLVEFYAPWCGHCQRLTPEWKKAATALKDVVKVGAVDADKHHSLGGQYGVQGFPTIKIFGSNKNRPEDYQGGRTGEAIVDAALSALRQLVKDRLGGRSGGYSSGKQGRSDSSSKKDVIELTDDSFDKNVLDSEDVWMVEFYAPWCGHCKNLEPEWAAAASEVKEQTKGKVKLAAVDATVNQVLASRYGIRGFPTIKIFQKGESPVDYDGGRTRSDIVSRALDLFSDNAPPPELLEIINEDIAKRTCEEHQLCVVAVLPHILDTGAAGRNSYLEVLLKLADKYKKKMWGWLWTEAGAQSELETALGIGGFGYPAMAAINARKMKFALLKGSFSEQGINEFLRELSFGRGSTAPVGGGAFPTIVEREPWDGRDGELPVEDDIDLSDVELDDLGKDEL
A number is an active result; ! = repeats disagree. Sampled rows, rich in hits. Any-hit rate of the full collection: about 2.3%.

Results for COc1cccc(-c2cn(CC[C@H]3CC[C@H](NC(C)=O)[C@@H](CO)O3)nn2)c1 ?
DENV2 CPE: inactive; SIRT5 inh: inactive; ERp5 block: inactive

Results for Cc1noc(C)c1S(=O)(=O)Nc1ccc2c(c1)C(=O)N([C@H](C)CO)C[C@@H](C)[C@H](CN(C)Cc1ccc(C(=O)O)cc1)OCCCC[C@@H](C)O2 ?
DENV2 CPE: inactive; SIRT5 inh: inactive; ERp5 block: inactive

How did CSc1ccc(Cl)c(C(=O)NCCOc2cc(C)ccc2C(C)C)c1 do in these assays?
DENV2 CPE: inactive; SIRT5 inh: inactive; PDI inh: inactive; Rtt109 Vps75: inactive; ERp5 block: inactive

What do the screens show for `COc1cc(C#Cc2c(C=O)n(C)c3ccccc23)cc(OC)c1`?
DENV2 CPE: inactive; SIRT5 inh: 32.0; PDI inh: inactive; Rtt109 Vps75: inactive; ERp5 block: inactive

What do the screens show for `CC(C)OC(=O)N(C)C[C@H]1OCc2cn(nn2)CCCC(=O)N([C@@H](C)CO)C[C@H]1C`?
DENV2 CPE: inactive; SIRT5 inh: inactive; ERp5 block: inactive

What do the screens show for `CC1CCN(S(=O)(=O)N2CCC(C(=O)N3CCC(N(C)CC4CCCO4)CC3)CC2)CC1` (configuration not stated)?
DENV2 CPE: inconclusive; SIRT5 inh: 18; Rtt109 Vps75: inactive; ERp5 block: inactive

How did C[C@@H]1CCCCO[C@H](CN(C)S(=O)(=O)c2ccc(Cl)cc2)[C@@H](C)CN([C@@H](C)CO)C(=O)c2cc(NC(=O)Nc3cccc4ccccc34)ccc2O1 do in these assays?
DENV2 CPE: inactive; SIRT5 inh: inactive; ERp5 block: inactive

How did Cc1cccc(Cl)c1NC(=O)NCCCN1CCCCC1C (configuration not stated) do in these assays?
DENV2 CPE: inactive; SIRT5 inh: 23; ERp5 block: inactive

What do the screens show for `CCCNC(=O)C[C@@H]1C[C@@H]2c3cc(NS(C)(=O)=O)ccc3O[C@@H]2[C@H](CO)O1`?
DENV2 CPE: inactive; SIRT5 inh: inactive; ERp5 block: 32

What do the screens show for `COc1cccc(C(C(=O)NC2CCCC2)N(CCC(C)C)C(=O)CCC(=O)Nc2cc(C)on2)c1` (configuration not stated)?
DENV2 CPE: inactive; PDI inh: inactive; Rtt109 Vps75: 50; ERp5 block: inactive

Results for COc1ccc(S(=O)(=O)Nc2ccc3c(c2)CC(=O)N([C@H](C)CO)C[C@H](C)[C@H](CN(C)Cc2ccc(-c4ccccc4)cc2)O3)cc1 ?
DENV2 CPE: inactive; SIRT5 inh: inactive; ERp5 block: inactive

Results for CCOC(=O)/C(C#N)=C\N(C)C ?
PDI inh: inactive; Rtt109 Vps75: inconclusive

Results for CC(C)(O)C#Cc1ccc([C@@H]2[C@H](CO)N3CCCCN(S(C)(=O)=O)C[C@@H]23)cc1 ?
DENV2 CPE: 36.5; SIRT5 inh: inactive; ERp5 block: inactive

What do the screens show for `O=C(NNc1ccccc1)C(CCO)C(=O)NNc1ccccc1`?
DENV2 CPE: inactive; SIRT5 inh: 112; PDI inh: inactive; Rtt109 Vps75: inactive; ERp5 block: inactive

What do the screens show for `CCCNC(=O)[C@@H]1[C@@H](CO)[C@@H]2Cn3c(ccc(-c4ccccc4)c3=O)[C@@H]2N1CC1CC1`?
DENV2 CPE: inconclusive; SIRT5 inh: inactive; ERp5 block: inactive

How did O=C(NCC1CC1)c1onc(CSc2ccc(F)c(F)c2)c1C(=O)NCC1CC1 do in these assays?
DENV2 CPE: 64; SIRT5 inh: inactive; PDI inh: inactive; Rtt109 Vps75: inactive; ERp5 block: inactive

How did N=c1c[n+](N2CCOCC2)[n-]o1 do in these assays?
DENV2 CPE: inactive; SIRT5 inh: inactive; PDI inh: inactive; Rtt109 Vps75: 56; ERp5 block: inactive

What do the screens show for `Nc1ccc(S(=O)(=O)c2ccc(N)c(N)c2)cc1`?
DENV2 CPE: inactive; SIRT5 inh: inactive; PDI inh: inactive; Rtt109 Vps75: inactive; ERp5 block: inactive

How did CCOC(=O)c1c(N2C(=O)C=CC2=O)sc(C)c1C do in these assays?
PDI inh: inactive; Rtt109 Vps75: 69

Results for C[C@@H]1CN([C@@H](C)CO)C(=O)c2cccc(NC(=O)Nc3ccc(F)cc3)c2O[C@@H]1CN(C)Cc1ccc(Oc2ccccc2)cc1 ?
DENV2 CPE: 55!; SIRT5 inh: inactive; PDI inh: inactive; Rtt109 Vps75: inactive; ERp5 block: inactive

What do the screens show for `CCCN1CCC(=O)N([C@H](CSc2ccc(OC)cc2)c2ccccc2)CC1`?
DENV2 CPE: inactive; SIRT5 inh: 21; PDI inh: inactive; Rtt109 Vps75: inactive; ERp5 block: inactive
